Most compounds without a hit are left out; they make up all but 1.4% or so of the library.
TrxR1 substrate: substrates of rat thioredoxin reductase 1; O89049; purified TrxR1 substrate turnover, NADPH consumption readout; Potency, µM (doses to about 114 µM); 390,000 compounds, 0.01% hits; note: nearly all actives have a fitted effect of over 50% in size
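Rat TrxR1, dispensed at 90 nM, was prereduced with 400 uM NADPH (final) for 5 min at ~22 deg C, then incubated with compound 15 min before 400 uM selenite. A first-read NADPH fluorescence drop versus no-compound background flagged substrates.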
TrxR1 inh: rat TrxR1 inhibition. O89049. recombinant rTrxR1, NADPH fluorescence consumption, selenite substrate. Potency, µM (titrated, usually from 114 µM), actives largely listed as inhibitors. 390,000 compounds, 1% hits. AID 588453; note: nearly all actives have a fitted effect of over 65% in size
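Rat TrxR1 (90 nM in the dispensed reagent) was pre-reduced with 400 uM NADPH for 5 min at room temperature, then incubated with compound for 15 min. After 400 uM selenite was added, NADPH fluorescence (Ex 340/Em 450 nm) was followed for 8 min.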
IDH1 R132H inh: blocks human mutant IDH1 R132H enzyme | O75874 | IDH1-R132H enzyme, NADPH consumption, diaphorase/resazurin fluorescence | Potency, µM (titrated, usually from 76.6 µM), hits mostly inhibitors | 390,000 compounds, 0.093% hits | AID 602179; note: nearly all actives have a fitted effect of over 65% in size
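IDH1-R132H (0.5 ug/mL) preincubated 30 min with compound, then NADPH (0.016 mM) and alpha-KG (2 mM) added; 80 min at RT, pH 7.5. Remaining NADPH coupled via diaphorase/resazurin to fluorescence (540/590 nm); concentration-response curves normalized to no-enzyme control.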
PKM2 act: activators of human pyruvate kinase M2; purified PKM2, Kinase-Glo ATP luminescence, activation; response scale: 0% is enzyme alone, no compound; AID 1631; Potency, µM (top dose mostly 57.5 µM), actives largely listed as activators; P14618; 260,000 compounds, 0.34% hits; note: nearly all actives have a fitted effect of over 55% in size
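Purified hPK-M2 (>95%) run at intermediate activity with 0.1 mM ADP and 0.5 mM PEP in 50 mM imidazole pH 7.2, KCl, MgCl2; 1 h room temperature. ATP formed read by Kinase-Glo luminescence; normalized to uninhibited and no-enzyme controls.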
GLS inhibitor: glutaminase GLS (human) inhibition. GLS enzymatic activity, qHTS titration. Potency, µM (highest dose often 45.5 µM), actives largely listed as inhibitors. 410,000 compounds, 0.21% hits. AID 624170
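Compounds were pin-transferred onto hKGA, after which L-glutamine (1 mM solution) and a detection mix of glutamate oxidase, HRP and Amplex Red were added. Initial and 30 min RT fluorescence reads were collected.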
LDHA block: inhibitors of human lactate dehydrogenase A; P00338; purified LDHA, NADH/diaphorase-resazurin fluorescence; hits give low values; activity change, % (values are at about 110 or 230 µM); 480,000 compounds, 0.15% hits; AID 1347041; in the data active = activity change below about -30%; inconclusive = mostly about -25% to -30%
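LDH5 2 nM; NADH 0.06 mM, pyruvate 0.2 mM; 200 mM Tris pH 7.4, EDTA, Tween-20; 5 min RT. Detection: diaphorase 0.133 mg/mL + resazurin 37 µM, fluorescence ex540/em590 at 0 and 20 min; normalized to enzyme-free and DMSO wells.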
TRb SRC2 Alpha: disrupts human TRb binding to SRC2 peptide in AlphaScreen; 30 compounds, 50% hits; shares compounds with TrxR1 inh; AID 2444; Potency, µM; AlphaScreen TRb LBD-SRC2 peptide binding, luminescence; calls by dose curve
HepG2 viability: reduces HepG2 viability in TRb-SRC2 counter-screen; shares compounds with TrxR1 inh; HepG2 viability, ATP luminescence (CellTiter-Glo), 72 h; Potency, µM; 40 compounds, 50% hits; AID 2447; calls by dose curve
AR SRC2 FP: AR-SRC2 (human) interaction inhibition, selectivity. shares compounds with TrxR1 inh. AR-LBD Tx-SRC2-3 fluorescence polarization, 3 h. AID 2448. 25 tested, under 10 active. calls only; call rule not given here
PPARg DRIP2 FP: PPARg-DRIP2 (human) interaction inhibition, selectivity; PPARg LBD / Texas Red DRIP-2 peptide, fluorescence polarization, 3 h; 25 tested, under 10 active; shares compounds with TrxR1 inh; Potency, µM; calls by dose curve
VDR SRC2 FP: selectivity of TRb-SRC2 inhibitors: human vitamin D receptor-SRC2 inhibition | shares compounds with TrxR1 inh | VDR LBD/SRC2-3 peptide, fluorescence polarization, 3 h | Potency, µM | 25 tested, under 10 active | AID 2455; calls by dose curve
Target sequence (P11473 whole entry, looked up, the tested form may be a part): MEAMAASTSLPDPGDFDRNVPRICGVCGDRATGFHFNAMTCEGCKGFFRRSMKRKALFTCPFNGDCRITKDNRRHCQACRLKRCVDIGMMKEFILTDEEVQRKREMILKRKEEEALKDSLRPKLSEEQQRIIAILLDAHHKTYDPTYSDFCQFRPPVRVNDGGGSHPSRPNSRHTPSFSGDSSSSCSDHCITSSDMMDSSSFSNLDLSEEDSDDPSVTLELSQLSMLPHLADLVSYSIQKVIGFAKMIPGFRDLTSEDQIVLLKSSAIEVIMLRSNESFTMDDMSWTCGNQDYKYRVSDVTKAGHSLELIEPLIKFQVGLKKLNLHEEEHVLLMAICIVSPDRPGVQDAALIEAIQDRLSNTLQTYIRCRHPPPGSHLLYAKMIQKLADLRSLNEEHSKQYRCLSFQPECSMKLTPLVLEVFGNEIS
TRb SRC2 FluoFP: TRb-SRC2 (human) inhibition, fluorescein FP confirmation; shares compounds with TrxR1 inh; TRb LBD / fluorescein-SRC2 peptide, fluorescence polarization; Potency, µM; 20 tested, under 10 active; AID 2487; call rule not given here
Large screens that a line does not name were inactive (follow-up assays come after a bar, where shown). Unless noted, calls come from the whole dose curve; as a rule, active = well fitted curve in the direction sought with a large enough effect; inconclusive = small, poorly fitted or top-dose-only effect, or another doubt; inactive = no such curve, though single readings can be large; an effect the other way counts as inactive or inconclusive.

CCCC1CCN(C(=O)COC(=O)c2ccc(S(C)(=O)=O)c([N+](=O)[O-])c2)CC1	none (no result: TrxR1 substrate, TrxR1 inh, IDH1 R132H inh, PKM2 act, GLS inhibitor, LDHA block) | HepG2 viability 6.6µM
CCc1ccc(NC(=O)CSC2=Nc3ccccc3C3=NC(CC(=O)NCc4cccs4)C(=O)N23)cc1 (stereo not given)	none (no result: PKM2 act)
O=C1c2ccccc2C(=O)N1Nc1ccccc1	none
Cc1ccc(N=Cc2c(Cl)cccc2Cl)c(C)c1	none (no result: TrxR1 substrate, TrxR1 inh, IDH1 R132H inh, PKM2 act, GLS inhibitor)
CS(=O)(=O)c1ccc(C(=O)OCC(=O)Nc2ccc(OC(F)(F)F)cc2)cc1[N+](=O)[O-]	TrxR1 inh 3.5µM (no result: IDH1 R132H inh, PKM2 act, GLS inhibitor) | TRb SRC2 Alpha 17µM | HepG2 viability inactive | AR SRC2 FP inactive | PPARg DRIP2 FP inactive | VDR SRC2 FP inactive | TRb SRC2 FluoFP inactive
CCNc1nc(NCC)nc(Oc2ccc(C(=O)OCC)cc2)n1	none (no result: TrxR1 substrate, TrxR1 inh, IDH1 R132H inh, PKM2 act, GLS inhibitor)
CS(=O)(=O)c1ccc(C(=O)OCC(=O)N2CCC(Cc3ccccc3)CC2)cc1[N+](=O)[O-]	none (no result: TrxR1 substrate, TrxR1 inh, IDH1 R132H inh, PKM2 act, GLS inhibitor, LDHA block) | HepG2 viability 9µM
CS(=O)(=O)c1ccc(C(=O)OCC(=O)Nc2cc(C(F)(F)F)ccc2Cl)cc1[N+](=O)[O-]	TrxR1 inh 8.9µM (no result: IDH1 R132H inh, PKM2 act, GLS inhibitor) | TRb SRC2 Alpha 17µM | HepG2 viability 17µM | AR SRC2 FP inactive | PPARg DRIP2 FP inactive | VDR SRC2 FP inconclusive | TRb SRC2 FluoFP inactive
CCc1ccccc1NC(=O)Nc1cn(CC(C)C)c(=O)c2ccccc12	none (no result: TrxR1 substrate, TrxR1 inh, IDH1 R132H inh, PKM2 act, GLS inhibitor)
Cc1ccccc1NC(=O)COC(=O)c1ccc(S(C)(=O)=O)c([N+](=O)[O-])c1	TrxR1 inh 2.5µM | TRb SRC2 Alpha 28µM | HepG2 viability inconclusive | AR SRC2 FP inactive | PPARg DRIP2 FP inactive | VDR SRC2 FP inactive | TRb SRC2 FluoFP inactive
COCCCNC(=O)C1CC(=O)N(CCc2c[nH]c3ccc(C)cc23)C1 (stereo not given)	none (no result: TrxR1 substrate, TrxR1 inh, IDH1 R132H inh, PKM2 act, GLS inhibitor)
CCn1cc(S(=O)(=O)N2CCN(c3ccc(C(C)=O)cc3)CC2)cn1	none (no result: TrxR1 substrate, TrxR1 inh, IDH1 R132H inh, PKM2 act, GLS inhibitor)
COC(=O)CSc1nc2c(c(-c3ccc(O)cc3)c1C#N)CCCC2	none
CC(=O)c1cccc(NC(=O)COC(=O)c2ccc(S(C)(=O)=O)c([N+](=O)[O-])c2)c1	TrxR1 inh 1.6µM | TRb SRC2 Alpha 87µM | HepG2 viability inconclusive | AR SRC2 FP inactive | PPARg DRIP2 FP inactive | VDR SRC2 FP 60µM | TRb SRC2 FluoFP inconclusive
NNC(=S)Nc1ccc(Cl)cc1	GLS inhibitor inconclusive
CC1CCCCN1C(=O)COC(=O)c1ccc(S(C)(=O)=O)c([N+](=O)[O-])c1 (stereo not given)	TrxR1 inh 10µM (no result: IDH1 R132H inh, PKM2 act, GLS inhibitor) | TRb SRC2 Alpha 19µM | HepG2 viability 22µM | AR SRC2 FP inactive | PPARg DRIP2 FP inactive | VDR SRC2 FP inactive | TRb SRC2 FluoFP 9.1µM
Cc1ccccc1-c1nc2ccc(NC(=O)C3CC3)cc2o1	none (no result: TrxR1 substrate, TrxR1 inh, IDH1 R132H inh, PKM2 act, GLS inhibitor)
CC(C)Cn1c([N+](=O)[O-])nc2c1c(=O)[nH]c(=O)n2C	none
